Like-named read-outs stand apart in the source and are kept apart here.
Key:
TNK1 = settings: read-out: apparent Kd, n = 1
TTK = settings: read-out: apparent Kd, n = 1

Lestaurtinib
potency estimated from few doses (TNK1; compound concentrations:100 nM and 1000 nM (sheet 'Lestaurtinib' of Supplementary Table 1),run:Lestaurtinib_02438_R2,Plate:MR008): 65.4 nM | potency estimated from few doses (TNK1; compound concentrations:100 nM and 1000 nM (sheet 'Lestaurtinib' of Supplementary Table 1),run:Lestaurtinib_02438_R3,Plate:MR008): 71.3 nM | potency estimated from few doses (TNK1; compound concentrations:100 nM and 1000 nM (sheet 'Lestaurtinib' of Supplementary Table 1),run:Lestaurtinib_02443_R3,Plate:MR009): 143 nM | potency estimated from few doses (TNK1; compound concentrations:100 nM and 1000 nM (sheet 'Lestaurtinib' of Supplementary Table 1),run:Lestaurtinib_02473_R2,Plate:MR010): 98.6 nM | potency estimated from few doses (TNK1; compound concentrations:100 nM and 1000 nM (sheet 'Lestaurtinib' of Supplementary Table 1),run:Lestaurtinib_02482_R3,Plate:MR011): 222 nM | potency estimated from few doses (TNK1; compound concentrations:100 nM and 1000 nM (sheet 'Lestaurtinib' of Supplementary Table 1),run:Lestaurtinib_02487_R3,Plate:MR012): 81.8 nM | potency estimated from few doses (TNK1; compound concentrations:100 nM and 1000 nM (sheet 'Lestaurtinib' of Supplementary Table 1),run:Lestaurtinib_02496_R2,Plate:MR013): 95.2 nM | potency estimated from few doses (TNK1; compound concentrations:100 nM and 1000 nM (sheet 'Lestaurtinib' of Supplementary Table 1),run:Lestaurtinib_02566_R1,Plate:MR014): 250 nM | potency estimated from few doses (TNK1; compound concentrations:100 nM and 1000 nM (sheet 'Lestaurtinib' of Supplementary Table 1),run:Lestaurtinib_02566_R2,Plate:MR014): 221 nM | potency estimated from few doses (TNK1; compound concentrations:100 nM and 1000 nM (sheet 'Lestaurtinib' of Supplementary Table 1),run:Lestaurtinib_02566_R3,Plate:MR014): 208 nM | potency estimated from few doses (TNK1; compound concentrations:100 nM and 1000 nM (sheet 'Lestaurtinib' of Supplementary Table 1),run:Lestaurtinib_02572_R2,Plate:MR015): 53.4 nM | potency estimated from few doses (TNK1; compound concentrations:100 nM and 1000 nM (sheet 'Lestaurtinib' of Supplementary Table 1),run:Lestaurtinib_02577_R1,Plate:MR016): 240 nM | potency estimated from few doses (TNK1; compound concentrations:100 nM and 1000 nM (sheet 'Lestaurtinib' of Supplementary Table 1),run:Lestaurtinib_02577_R3,Plate:MR016): 209 nM | potency estimated from few doses (TNK1; compound concentrations:100 nM and 1000 nM (sheet 'Lestaurtinib' of Supplementary Table 1),run:Lestaurtinib_02584_R3,Plate:MR017): 220 nM | potency estimated from few doses (TNK1; compound concentrations:100 nM and 1000 nM (sheet 'Lestaurtinib' of Supplementary Table 1),run:Lestaurtinib_02606_R2,Plate:MR019): 45.1 nM | potency estimated from few doses (TNK1; compound concentrations:100 nM and 1000 nM (sheet 'Lestaurtinib' of Supplementary Table 1),run:Lestaurtinib_02606_R3,Plate:MR019): 274 nM | potency estimated from few doses (TNK1; compound concentrations:100 nM and 1000 nM (sheet 'Lestaurtinib' of Supplementary Table 1),run:Lestaurtinib_02624_R1,Plate:MR020): 219 nM | potency estimated from few doses (TNK1; compound concentrations:100 nM and 1000 nM (sheet 'Lestaurtinib' of Supplementary Table 1),run:Lestaurtinib_02624_R3,Plate:MR020): 91.7 nM | potency estimated from few doses (TNK1; compound concentrations:100 nM and 1000 nM (sheet 'Lestaurtinib' of Supplementary Table 1),run:Lestaurtinib_02724_R1,Plate:MR021): 256 nM | potency estimated from few doses (TNK1; compound concentrations:100 nM and 1000 nM (sheet 'Lestaurtinib' of Supplementary Table 1),run:Lestaurtinib_02724_R3,Plate:MR021): 60 nM | potency estimated from few doses (TNK1; compound concentrations:100 nM and 1000 nM (sheet 'Lestaurtinib' of Supplementary Table 1),run:Lestaurtinib_02748_R2,Plate:MR024): 97 nM | potency estimated from few doses (TNK1; compound concentrations:100 nM and 1000 nM (sheet 'Lestaurtinib' of Supplementary Table 1),run:Lestaurtinib_02752_R1,Plate:MR025): 245 nM | potency estimated from few doses (TNK1; compound concentrations:100 nM and 1000 nM (sheet 'Lestaurtinib' of Supplementary Table 1),run:Lestaurtinib_02752_R2,Plate:MR025): 209 nM | potency estimated from few doses (TNK1; compound concentrations:100 nM and 1000 nM (sheet 'Lestaurtinib' of Supplementary Table 1),run:Lestaurtinib_02752_R3,Plate:MR025): 208 nM | potency estimated from few doses (TNK1; compound concentrations:100 nM and 1000 nM (sheet 'Lestaurtinib' of Supplementary Table 1),run:Lestaurtinib_02765_R1,Plate:MR026): 352 nM | potency estimated from few doses (TNK1; compound concentrations:100 nM and 1000 nM (sheet 'Lestaurtinib' of Supplementary Table 1),run:Lestaurtinib_02765_R2,Plate:MR026): 275 nM | potency estimated from few doses (TNK1; compound concentrations:100 nM and 1000 nM (sheet 'Lestaurtinib' of Supplementary Table 1),run:Lestaurtinib_02765_R3,Plate:MR026): 357 nM | potency estimated from few doses (TNK1; compound concentrations:100 nM and 1000 nM (sheet 'Lestaurtinib' of Supplementary Table 1),run:Lestaurtinib_02766_R2,Plate:MR027): 20.7 nM | potency estimated from few doses (TNK1; compound concentrations:100 nM and 1000 nM (sheet 'Lestaurtinib' of Supplementary Table 1),run:Lestaurtinib_02766_R3,Plate:MR027): 55.7 nM | potency estimated from few doses (TNK1; compound concentrations:100 nM and 1000 nM (sheet 'Lestaurtinib' of Supplementary Table 1),run:Lestaurtinib_02768_R2,Plate:MR028): 79.2 nM | potency estimated from few doses (TNK1; compound concentrations:100 nM and 1000 nM (sheet 'Lestaurtinib' of Supplementary Table 1),run:Lestaurtinib_02768_R3,Plate:MR028): 115 nM | potency estimated from few doses (TNK1; compound concentrations:100 nM and 1000 nM (sheet 'Lestaurtinib' of Supplementary Table 1),run:Lestaurtinib_02795_R3,Plate:MR022): 213 nM | potency estimated from few doses (TNK1; compound concentrations:100 nM and 1000 nM (sheet 'Lestaurtinib' of Supplementary Table 1),run:Lestaurtinib_02802_R1,Plate:MR029): 81.9 nM | potency estimated from few doses (TNK1; compound concentrations:100 nM and 1000 nM (sheet 'Lestaurtinib' of Supplementary Table 1),run:Lestaurtinib_03172_R2,Plate:MR031): 211 nM | potency estimated from few doses (TNK1; compound concentrations:100 nM and 1000 nM (sheet 'Lestaurtinib' of Supplementary Table 1),run:Lestaurtinib_03172_R3,Plate:MR031): 85.4 nM | potency estimated from few doses (TNK1; compound concentrations:100 nM and 1000 nM (sheet 'Lestaurtinib' of Supplementary Table 1),run:Lestaurtinib_03252_R1,Plate:MR032): 243 nM | potency estimated from few doses (TNK1; compound concentrations:100 nM and 1000 nM (sheet 'Lestaurtinib' of Supplementary Table 1),run:Lestaurtinib_03260_R1,Plate:MR033): 279 nM | potency estimated from few doses (TNK1; compound concentrations:100 nM and 1000 nM (sheet 'Lestaurtinib' of Supplementary Table 1),run:Lestaurtinib_03260_R2,Plate:MR033): 258 nM | potency estimated from few doses (TTK; compound concentrations:100 nM and 1000 nM (sheet 'Lestaurtinib' of Supplementary Table 1),run:Lestaurtinib_02339_R1,Plate:MR001): 1930 nM | potency estimated from few doses (TTK; compound concentrations:100 nM and 1000 nM (sheet 'Lestaurtinib' of Supplementary Table 1),run:Lestaurtinib_02339_R2,Plate:MR001): 812 nM | potency estimated from few doses (TTK; compound concentrations:100 nM and 1000 nM (sheet 'Lestaurtinib' of Supplementary Table 1),run:Lestaurtinib_02364_R2,Plate:MR002): 1820 nM | potency estimated from few doses (TTK; compound concentrations:100 nM and 1000 nM (sheet 'Lestaurtinib' of Supplementary Table 1),run:Lestaurtinib_02364_R3,Plate:MR002): 1130 nM | potency estimated from few doses (TTK; compound concentrations:100 nM and 1000 nM (sheet 'Lestaurtinib' of Supplementary Table 1),run:Lestaurtinib_02367_R1,Plate:MR003): 172 nM | potency estimated from few doses (TTK; compound concentrations:100 nM and 1000 nM (sheet 'Lestaurtinib' of Supplementary Table 1),run:Lestaurtinib_02367_R2,Plate:MR003): 2190 nM
